Bioassay records deposited in PubChem BioAssay by National Center for Advancing Translational Sciences (NCATS).
ClpP mod = qHTS Assay for Activators of ClpP. ATP-dependent Clp protease proteolytic subunit (Bacillus subtilis (strain 168)), P80244. purified B. subtilis ClpP, FRET peptide cleavage, 20 min. Potency, µM (doses to about 57.5 µM), inactives show at the highest dose activity change, negative = active. 340,000 tested, 1.9% active; active = well fitted falling curve with a large enough effect; inconclusive = small, poorly fitted or top-dose-only effect; inactive = no such curve, though single readings can be large or run the other way; also: the source files actives as falling curves though it sought activators and does not explain the sign; nearly all actives have a fitted effect of over 65% in size
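Purified B. subtilis ClpP, 10 microg/mL final in Tris/HCl pH8 with KCl, BSA, glycerol and Tween-20, cleaved an Abz/nitrotyrosine-quenched decapeptide. Fluorescence (ex 320, em 430) was read at 0 and 20 min at room temperature. Delta was normalized to 5.8 microM ADEP and DMSO/no-enzyme controls.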
Integrin act MD = qHTS for Activators of Integrin-Mediated Alleviation for Muscular Dystrophy | alpha7betagal myoblasts, beta-gal FDG fluorescence, 48 h | Potency, µM (series often up to 38.3 µM), inactives show at the top dose activation, hits mostly activators | 350,000 tested, 0.064% active;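 also: 100% = response of the positive control SU9516; nearly all actives have a fitted effect of over 60% in size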
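alpha7betagal+/- myoblasts (passage 13, 250/well) treated 48 h at 37C with compounds at 1:260 dilution of DMSO stock. Lysed, then beta-galactosidase activity read as FDG fluorescence (ex 480/em 540) after 30 min, with pre-read for autofluorescence.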
USP2a block = qHTS Assay for Inhibitors of Ubiquitin-specific Protease USP2a Using CHOP2 as the Reporter; 330,000 tested, 0.01% active; AID 463254, 2010; Potency, µM (top dose mostly 38.3 µM), for inactives: top-dose activity change, negative = inhibition, hits mostly inhibitors; Ubiquitin carboxyl-terminal hydrolase 2 (Homo sapiens), O75604; USP2 core, Ub-CHOP2 coupled fluorogenic reporter, 485/531;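 also: plate controls were DMSO wells for no effect and full inhibition by NEM control for full effect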
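USP2 core (10nM final) preincubated 30min RT with compound in 20mM Tris-HCl pH 8.0, 2mM CaCl2, 2mM beta-mercaptoethanol, 0.05% CHAPS; 25nM Ub-CHOP2 plus 25nM reporter substrate added, fluorescence (Ex485/Em531) read after 60min.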
MmCpn inh = Inhibitors of TCP-1 ring complex (TRiC) of Methanococcus maripaludis (MmCpn): qHTS; AID 504842, 2011; 330,000 tested, 0.031% active; Potency, µM (doses to about 76.9 µM), for inactives: at the highest dose activity, negative = inhibition, hits mostly inhibitors; Chaperonin Mm-Cpn (Methanococcus maripaludis); purified Mm-Cpn ATPase, ADP Transcreener TR-FRET; also: % is scaled to controls: 0 for no effect and ±100 for the full control effect; nearly all actives have a fitted effect of over 80% in size
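ATPase turnover read by TR-FRET ADP competition (Eu cryptate antibody/ADP-d2, 665/590 nm): 10uM ATP final, 25nM Mm-CPN final, 30 min 37degC after 10-min compound preincubation, pH 7.4 Tris/KCl/MgCl2/DTT buffer.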
Eya2 inh = qHTS Assay for Inhibitors of the Phosphatase Activity of Eya2. Protein phosphatase EYA2 (Homo sapiens), O00167. recombinant Eya2, OMFP fluorescence dephosphorylation (OMFP is methylfluorescein phosphate). Potency, µM (top dose mostly 76.9 µM), without a hit: top-dose activity, negative = inhibition, hits mostly inhibitors. 330,000 tested, 0.006% active. AID 488837, 2010; also: % is scaled to controls: 0 for no effect and ±100 for the full control effect
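Eya2 (0.2 uM) preincubated 10 min at ambient with compound, then OMFP substrate added at 50 uM; 10 min reaction in 50 mM HEPES pH 7.5, 50 mM NaCl, 5 uM MgCl2, 0.05% BSA, 1 mM DTT. Fluorescence read at Ex 485/Em 525 nm.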
p53 reactivator = qHTS assay for re-activators of p53 using a Luc reporter; H1299 p53-A138V BP100-luciferase reporter, luminescence, 24 h; Potency, µM (top dose mostly 92.2 µM), for the others: top-dose activity change, positive = activation, hits mostly activators; 320,000 tested, 0.063% active; AID 504706, 2011; also: % of control where 0% means no effect; nearly all actives have a fitted effect of over 45% in size
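H1299 (p53-null), stable ts p53-A138V + BP100-Luc; 1000 cells/well, Opti-MEM/10% FBS; cpd 4 pt, 1:5; 24 h, 37 deg C, 5% CO2; detection reagent 10 min RT; luminescence.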
Starred values were filed as active, the others as inactive; u = inconclusive; x = not tested or not shown; [ ] = remark or other dose. The entries come from a sample that favours hits as a whole. Unless noted, calls follow the shape of the dose curve; as a rule, active = well fitted curve in the direction sought with a large enough effect; inconclusive = small, poorly fitted or top-dose-only effect, or another doubt; inactive = no such curve, though single readings can be large; an effect the other way counts as inactive or inconclusive. Potency is read from the fitted curve at half-maximal effect.

SMILES	ClpP mod	Integrin act MD	USP2a block	MmCpn inh	Eya2 inh	p53 reactivator
CCN(CCCNC(=O)c1nn(-c2ccc(OC)c(Cl)c2)c(=O)c2c1c1ccccc1n2C)c1ccccc1	5%	x	x	x	x	x
O=C(CCn1cnnn1)N1CCCC(Nc2ccc(F)c(F)c2)C1 (centres undefined)	32µM*	6%	0%	1%	-7%	25%
COc1cc(NC(=O)c2ccc(Cl)cc2Cl)ccc1-c1cc2ccccc2oc1=O	-6%	-6%	-1%	0%	11%	2%
NCCCN(Cc1ccccc1)c1ccc(Br)cn1	0%	x	x	x	x	x
O=C(O)COc1ccccc1/C=C1\C(=O)Nc2ccc(Br)cc21	25µM*	-27%	6%	0%	2%	x
COc1cc(-c2nnc(CSc3nnc(Nc4ccc(Oc5ccccc5)cc4)s3)o2)cc(OC)c1OC	25µM*	19%	-2%	-6%	4%	-1%
CCc1ccc(S(=O)(=O)c2nnn3c2nc(NCCc2ccccc2)c2sccc23)cc1	4%	x	x	x	x	x
CC(Sc1cccc2cccc(C(=O)O)c12)C(=O)O (centres undefined)	14µM*	5%	-1%	1%	0%	2%
CCOC(=O)CNC(=O)Nc1nnc(-c2ccc(OCC)cc2)o1	6.3µM*	-6%	-1%	1%	13%	2%
CCCn1cc2c(c1-c1ccc(C)cc1)c(=O)n(C)c(=O)n2C	x	1%	0%	1%	-15%	-2%
CC(=O)Nc1ccc(NC(=O)C(C)OC(=O)c2cccc(S(=O)(=O)N3CCCCCC3)c2)cc1 (centres undefined)	1%	5%	2%	-2%	4%	2%
c1ccc(-n2ncc3c(NCc4ccccn4)ncnc32)cc1	13µM*	2%	2%	0%	3%	29%
CN(C)c1ccc(/C=C/c2ccnc3cc(Cl)ccc23)cc1	1%	x	x	x	x	x
COc1ccc(-n2nc(C(=O)NCc3ccco3)c3c4ccccc4n(C)c3c2=O)cc1	4%	u	2%	1%	5%	-7%
Cc1cccc(NC(c2cccc(Cl)c2)c2ccc3cccnc3c2O)n1 (centres undefined)	-3%	x	x	x	x	x
CCc1ccc(Sc2cc(C(=O)NCCN3CCOCC3)c3ccccc3n2)cc1	-5%	11µM*	3%	-1%	5%	-9%
Cc1noc(C)c1C(=O)Nc1nnc(-c2ccccc2)s1	-15%	12%	-2%	-11%	7%	u
CSc1nc2c(c(=O)[nH]1)C(c1cccs1)C1=C(CCCC1=O)N2 (centres undefined)	22µM*	-16%	1%	2%	-9%	4%
Cc1nn(-c2ccccc2)c2sc(C(=O)NCCN3CCOCC3)cc12	28µM*	4%	0%	0%	4%	-33%
Cc1ccc(S(=O)(=O)Nc2cc(Cl)c3oc4c(c3c2)CCCC4)cc1	-1%	x	x	x	x	x
COc1ccc(/C=C2\SC(=NCc3ccccc3)NC2=O)cc1	22µM*	-3%	2%	0%	-6%	8%
C/C(=N/Nc1nc(-c2ccccc2)cc(-c2ccccc2)n1)c1ccc(N)cc1	x	x	-1%	1%	2%	32µM*
O=C(Nc1ccc2c(c1)C(=O)NC2=O)c1cccc(Cl)c1	-10%	-5%	0%	-10%	5%	8%
CCOc1ccc(NC(=O)C2CC(=O)NC(=Nc3ccc(Cl)c(Cl)c3)S2)cc1 (centres undefined)	2%	x	x	x	x	x
CC(=O)N1CCN(C(=O)CN2C(=O)NC(C)(c3ccc4ccccc4c3)C2=O)CC1 (centres undefined)	-2%	2%	3%	u	17%	0%
SMILES	ClpP mod	Integrin act MD	USP2a block	MmCpn inh	Eya2 inh	p53 reactivator
COCCNC(=O)c1c(N)n(CCCn2ccnc2)c2nc3ccccc3nc12	16µM*	8%	0%	-9%	2%	-3%
COc1cc(C2Nc3ccccc3C(=O)N2c2ccccc2)c(Br)cc1OCC(=O)O (centres undefined)	32µM*	7%	4%	-10%	-3%	16%
CCOC(=O)c1oc2nc(C)c3c(c2c1N)CC(C)(C)OC3	10µM*	0%	2%	-10%	11%	5%
O=c1cc(CCl)nc2sc3ccccc3n12	-3%	-58%	3%	-3%	-25%	-19%
Nc1ccc(C#Cc2ccc3oc4ccccc4c(=O)c3c2)cc1	0%	u	x	x	x	x
Cc1c(CNC(C)CCc2ccccc2)c(C(=O)O)c(C)n1Cc1ccc(F)cc1 (centres undefined)	-4%	x	x	x	x	x
FC(F)(F)c1cccc(N2CCN(c3ncnc4c3nc3n4CCCC3)CC2)c1	-3%	x	x	x	x	x
Cc1ccc(S(=O)(=O)c2nnn3c2nc(NCc2cccs2)c2sccc23)cc1C	-14%	x	x	x	x	x
Cc1nc(N2CCC(C)CC2)c2oc3ccccc3c2n1	-19%	-41%	0%	0%	-3%	5%
Cc1cc(NCCCN2CCOCC2)n2ncc(-c3ccc(Cl)cc3)c2n1	25µM*	-62%	0%	1%	8%	u
CSc1nc2ccccc2c(=O)n1C1CCCCC1	x	-6%	2%	-1%	7%	6%
COC(=O)c1ccc(COc2ccc(C3C4=C(CCCC4=O)Nc4onc(C)c43)cc2)cc1 (centres undefined)	28µM*	8%	-4%	1%	7%	-5%
O=C(c1ccc(F)cc1)N1CCCC(C(=O)N2CCN(c3ccccc3)CC2)C1 (centres undefined)	28µM*	-15%	0%	-7%	11%	1%
COc1ccc(OC)c(/C=N/NC(=O)CCc2ccc(O)c(O)c2)c1	8.9µM*	-18%	0%	-1%	6%	3%
CCn1c(C)nc2cc(C(=O)NNS(=O)(=O)c3ccccc3F)ccc21	3.2µM*	14%	2%	0%	8%	u
CCCCc1nc(N2CCOCC2)c(C#N)c2c1CCCC2	25µM*	-19%	0%	0%	6%	u
O=C(OCCn1cncn1)c1cc2ccccc2oc1=O	28µM*	21%	0%	-1%	14%	6%
COC(=O)c1ccc(NC(=O)c2nc(SCc3ccccc3F)ncc2Cl)cc1	-10%	x	x	x	x	x
Cc1ccc(-c2noc(-c3cccs3)n2)cc1	-3%	-7%	-5%	1%	6%	u
CN(Cc1ccccc1)c1ncnc2c1nnn2C	-2%	x	x	x	x	x
